# Measured values: PubChem BioAssay (NCATS)
# Unmarked numbers belong to inactive results. Records with an inconclusive call do not appear. A call without a number means that no potency is given here. The source made the active and inactive calls. Calls follow the shape of the dose curve; as a rule, active = well fitted curve in the direction sought with a large enough effect; inconclusive = small, poorly fitted or top-dose-only effect, or another doubt; inactive = no such curve, though single readings can be large; an effect the other way counts as inactive or inconclusive.
# Columns and labels:
# [1] = target: Furin (Homo sapiens) (UniProt P09958); test: Furin counterscreen qHTS for Zika virus inhibitors (AID 1347149); also: nearly all actives have a fitted effect of over 70% in size; also: potency is read from the fitted curve at half-maximal effect
# Sequence of Furin (Homo sapiens) (P09958 whole entry, looked up): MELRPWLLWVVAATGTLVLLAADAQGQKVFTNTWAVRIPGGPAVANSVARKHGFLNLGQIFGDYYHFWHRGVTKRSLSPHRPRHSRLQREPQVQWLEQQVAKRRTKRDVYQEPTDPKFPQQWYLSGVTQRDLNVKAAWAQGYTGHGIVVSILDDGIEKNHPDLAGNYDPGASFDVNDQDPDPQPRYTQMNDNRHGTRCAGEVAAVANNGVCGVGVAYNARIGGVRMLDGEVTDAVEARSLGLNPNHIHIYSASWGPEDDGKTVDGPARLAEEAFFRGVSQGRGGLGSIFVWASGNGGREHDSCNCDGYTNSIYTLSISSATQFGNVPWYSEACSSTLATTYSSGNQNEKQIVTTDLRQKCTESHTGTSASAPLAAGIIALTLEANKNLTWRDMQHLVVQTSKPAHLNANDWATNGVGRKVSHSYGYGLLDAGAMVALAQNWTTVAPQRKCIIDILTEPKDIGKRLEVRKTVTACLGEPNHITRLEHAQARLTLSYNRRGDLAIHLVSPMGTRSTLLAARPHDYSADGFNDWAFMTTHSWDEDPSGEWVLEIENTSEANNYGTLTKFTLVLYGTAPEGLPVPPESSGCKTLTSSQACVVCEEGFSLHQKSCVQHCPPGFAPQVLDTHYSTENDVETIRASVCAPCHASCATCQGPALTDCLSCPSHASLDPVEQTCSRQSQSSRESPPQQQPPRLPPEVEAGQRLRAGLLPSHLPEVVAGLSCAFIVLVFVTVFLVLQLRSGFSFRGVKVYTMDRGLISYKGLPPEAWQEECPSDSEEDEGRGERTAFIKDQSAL
# How it was run: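 Counterscreen measures cleavage of 2 microM BOC-RVRR-AMC, below its ~15 microM Km, by 5 nM full-length human furin at pH 7.0 after a 15-min compound preincubation. Inhibition derives from the 15-min fluorescence increase at 37C.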
# [2] = Confirmatory screen GU Rhodamine qHTS for Zika virus inhibitors qHTS (AID 1347157); also: nearly all actives have a fitted effect of over 70% in size; also: potency is read from the fitted curve at half-maximal effect
# How it was run: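 Noncovalent NS2B hydrophilic domain/NS3 protease complex (25 nM final) in 10 mM Tris-HCl pH 8.0, 0.01% Tween 20, preincubated 15 min with compounds (up to 114 microM), then 1.5 microM Rhodamine110 substrate. Fluorescence change over 15 min fitted to 4-parameter Hill.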
# [3] = Confirmatory screen NINDS Rhodamine qHTS for Zika virus inhibitors (AID 1347161); also: nearly all actives have a fitted effect of over 60% in size; also: potency is read from the fitted curve at half-maximal effect
# How it was run: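 Purified NS2B-NS3 protease with the NS2B hydrophilic domain joined by a flexible linker (25 nM) in 10 mM Tris-HCl pH 8.0, 0.01% Tween 20, preincubated 15 min at RT with compound; Rhodamine110 peptide substrate 1.5 µM; fluorescence change over 15 min; 4-parameter Hill fit.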
# [4] = Tertiary RLuc qRT-PCR qHTS assay for Zika virus inhibitors (AID 1347169); also: top concentration of the series differs between compounds; nearly all actives have a fitted effect of over 55% in size
# How it was run: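 Orthogonal cell-based readout: luminescence measured 1-1.5 hrs after adding live-cell Renilla substrate to Vero cells that had been infected with ZIKV-RLuc (MOI 1-2) post-compound, incubated 48-72 hrs at 37 degrees C.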
# [5] = target: Calcium and integrin-binding protein 1 (Homo sapiens) (UniProt Q99828); test: Primary qHTS for Identification of Calcium Integrin Binding Protein 1 (CIB1) Competitor (AID 1508620);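 also: GST tagged CIB1 binding a fluorescein labelled alphaIIb integrin peptide tracer; top concentration of the series differs between compounds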
# Sequence of Calcium and integrin-binding protein 1 (Homo sapiens) (Q99828 whole entry, looked up): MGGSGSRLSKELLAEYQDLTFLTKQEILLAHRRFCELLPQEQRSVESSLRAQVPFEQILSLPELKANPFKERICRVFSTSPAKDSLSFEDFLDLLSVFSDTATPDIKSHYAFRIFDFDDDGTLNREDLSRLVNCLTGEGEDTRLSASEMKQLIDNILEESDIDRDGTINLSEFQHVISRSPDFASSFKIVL
# How it was run: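 Fluorescence polarization competition: GST-tagged CIB1 (1 uM final) preincubated with compound 15 min at room temperature, then FITC-labelled alphaIIb peptide (100 nM final) added. After 15 min at room temperature, polarization read at Ex 480/Em 540.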
# [6] = system: Zika virus NS2B-NS3 protease (linked); test: 384 well plate NINDS AMC confirmatory qHTS for Zika virus inhibitors (AID 1347163); also: potency is read from the fitted curve at half-maximal effect; nearly all actives have a fitted effect of over 50% in size
# How it was run: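 Enzyme (5, 30 or 60 nM final) first met test compounds for ~15 min. The AMC-tagged peptide Ac-VKTGKR-AMC followed at 30 microM. Fluorescence was then recorded at 25 min and scaled against no-enzyme and no-inhibitor wells.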
# [7] = system: Zika virus NS2B-NS3 protease (linked construct); test: 384 well plate NINDS Rhodamine confirmatory qHTS for Zika virus inhibitors (AID 1347164);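 also: fluorescence from protease cleavage of Ac-LKRR-rhodamine 110 substrate; potency is read from the fitted curve at half-maximal effect; nearly all actives have a fitted effect of over 65% in size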
# How it was run: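 Fluorescence at 485/538 nm was measured 25 minutes after adding 10 microM Ac-LKRR-Rd substrate, in the dark at room temperature. The protease (5, 30 or 60 nM final) had been preincubated ~15 minutes with compound; aprotinin as control.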
# [8] = Confirmation and Secondary Assay for Modulators of Hemoglobin Beta Chain Splicing at IVS2 654 locus (AID 910);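 also: HeLa cells stably carrying EGFP split by mutant beta-globin IVS2-654 intron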
# How it was run: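 HeLa cells stably expressing EGFP interrupted by β-globin IVS2-654 intron, seeded overnight in Opti-MEM/2% FCS, then treated 2 days at 37 °C. Restored splicing read as total peak GFP intensity per well by laser scanning cytometry (488 nm excitation, 500–520 nm emission); 500 nM antisense PNA as control.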
# [9] = Confirmation and Secondary Assay for Modulators of Hemoglobin Beta Chain Splicing at IVS2 705 locus (AID 930);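 also: HeLa cells stably expressing the EGFP-705 splicing reporter; GFP fluorescence per well restored by corrected splicing of the IVS2-705 intron in EGFP; series mostly up to about 46 µM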
# How it was run: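 HeLa IVS2-705 EGFP reporter cells, 500/well, compound 2 d at 37C; correct splicing yields fluorescent EGFP. Control: 500 nM antisense PNA. Read-out: total peak GFP intensity.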
# [10] = target: Glutathione peroxidase 1 (Homo sapiens) (UniProt P07203); test: Primary qHTS Assay for Inhibitors of Recombinant Selenoprotein Glutathione Peroxidase 1 (GPX1) (AID 1845191); also: nearly all actives have a fitted effect of over 65% in size
# Sequence of Glutathione peroxidase 1 (Homo sapiens) (P07203 whole entry, looked up): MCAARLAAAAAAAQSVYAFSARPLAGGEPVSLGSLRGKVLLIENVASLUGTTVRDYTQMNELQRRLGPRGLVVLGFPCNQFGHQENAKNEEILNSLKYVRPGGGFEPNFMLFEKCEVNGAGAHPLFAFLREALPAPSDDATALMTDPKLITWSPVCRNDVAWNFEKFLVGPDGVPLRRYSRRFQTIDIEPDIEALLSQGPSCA
# How it was run: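 GR-coupled readout: NADPH consumption tracked by fluorescence, ex 340/em 450 nm, at t=0 and after 15 min at RT. Final mix 10 nM GPX1, 1 mM GSH, 0.5 mM CHP, 0.5 mM NADPH, 100 nM GR, 0.01% BSA, following 30 min enzyme–compound preincubation.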
compound,measurement,setting,value
COC(=O)c1c(NC(=O)c2cc3nc(-c4ccc(Br)cc4)cc(C(F)(F)F)n3n2)sc2c1CCCC2,Potency,[1],inactive
same,Potency,[2],inactive
same,Potency,[3],inactive
same,Potency,[4],inactive
CC(C)c1nn2c(=O)cc(COC(=O)c3cccc(NC(=O)c4ccccc4F)c3)nc2s1,Potency,[1],inactive
same,Potency,[2],inactive
same,Potency,[3],inactive
same,Potency,[4],inactive
O=C(Nc1ccccc1C(=O)OCc1cc(=O)n2nc(C3CC3)sc2n1)c1ccc(Cl)cc1,Potency,[1],41.8 µM (active)
same,Potency,[2],inactive
same,Potency,[3],inactive
same,Potency,[4],inactive
O=C(OCC#CCSc1nnc(-c2cccc3ccccc23)o1)c1ccc(OC(F)(F)F)cc1,Potency,[1],46.9 µM (active)
same,Potency,[2],inactive
same,Potency,[3],inactive
same,Potency,[4],inactive
same,outcome,[5],inactive
O=C(CSc1nnc(-c2cccc([S+](=O)([O-])NC3CCCC3)c2)n1-c1ccc(F)cc1)Nc1ccc(C(=O)O)cc1,Potency,[1],inactive
same,Potency,[2],inactive
same,Potency,[3],inactive
same,Potency,[4],inactive
O=C(OCC#CCSc1nnc(-c2ccc(F)cc2)o1)c1ccc(F)cc1,Potency,[1],inactive
same,Potency,[2],inactive
same,Potency,[3],inactive
same,Potency,[4],inactive
same,outcome,[5],inactive
CCOc1ccccc1NC(=O)c1ccc2oc(=O)c(S(=O)(=O)c3ccc(F)cc3)cc2c1,Potency,[1],inactive
same,Potency,[2],inactive
same,Potency,[3],inactive
same,Potency,[4],inactive
O=C(O)c1ccc(NC(=O)c2cn(-c3ccccc3)nc2-c2ccc(Br)cc2)cc1,Potency,[1],inactive
same,Potency,[2],8.91 µM (active)
same,Potency,[3],6.31 µM (active)
same,Potency,[6],44.7 µM (active)
same,Potency,[7],35.5 µM (active)
O=C(Nc1ccc(-c2nc3ccccc3s2)c(O)c1)c1ccc(Br)cc1,Potency,[1],inactive
same,Potency,[2],inactive
same,Potency,[3],inactive
same,Potency,[4],inactive
Cc1c(Cl)cccc1NS(=O)(=O)c1ccc(NS(=O)(=O)c2ccc3c(c2)OCCO3)cc1,Potency,[1],inactive
same,Potency,[2],44.7 µM (active)
same,Potency,[3],25.1 µM (active)
same,Potency,[6],141 µM (active)
same,Potency,[7],39.8 µM (active)
Cc1csc2nc(COC(=O)c3ccccc3NC(=O)c3ccc(C(C)(C)C)cc3)cc(=O)n12,Potency,[1],37.3 µM (active)
same,Potency,[2],inactive
same,Potency,[3],inactive
same,Potency,[4],inactive
CC(C)(C)c1ccc(S(=O)(=O)Nc2ccc(O)c(Sc3nc4ccccc4s3)c2)cc1,Potency,[1],inactive
same,Potency,[2],35.5 µM (active)
same,Potency,[3],28.2 µM (active)
same,Potency,[7],100 µM (active)
COc1ccc(S(=O)(=O)c2cc(NS(=O)(=O)c3ccc(Cl)cc3)c(C)c(C)c2O)cc1,Potency,[1],inactive
same,Potency,[2],inactive
same,Potency,[3],inactive
same,Potency,[4],inactive
COC(=O)c1ccc(NC(=O)CSc2ccc(-c3sc(-c4ccccc4)nc3C)nn2)cc1,Potency,[1],46.9 µM (active)
same,Potency,[2],inactive
same,Potency,[3],inactive
same,Potency,[4],inactive
Cc1cn2c(=O)cc(COC(=O)c3ccc(NC(=O)c4ccc(C(C)(C)C)cc4)cc3)nc2s1,Potency,[1],46.9 µM (active)
same,Potency,[2],inactive
same,Potency,[3],inactive
same,Potency,[4],inactive
N#C/C(=C\c1ccc(Cl)cc1)c1nc(-c2cc3c(ccc4ccccc43)oc2=O)cs1,Potency,[1],inactive
same,Potency,[2],inactive
same,Potency,[3],inactive
same,Potency,[4],inactive
O=S(=O)(Nc1ccc(O)c(NS(=O)(=O)c2ccccc2)c1)c1ccccc1,Potency,[1],inactive
same,Potency,[2],inactive
same,Potency,[3],inactive
same,Potency,[4],inactive
same,outcome,[5],inactive
O=c1oc2ccc3ccccc3c2cc1-c1nnc(Nc2ccc(Cl)cc2Cl)s1,Potency,[1],inactive
same,Potency,[2],inactive
same,Potency,[3],inactive
same,Potency,[4],inactive
CC(C)OC(=O)c1ccc(NC(=O)CSc2nc(-c3cccs3)cc(C(F)(F)F)n2)cc1,Potency,[1],52.7 µM (active)
same,Potency,[2],inactive
same,Potency,[3],inactive
same,Potency,[4],inactive
O=c1oc2ccccc2cc1-c1nnc(Nc2ccc(Cl)cc2Cl)s1,Potency,[1],inactive
same,Potency,[2],31.6 µM (active)
same,Potency,[3],15.8 µM (active)
same,Potency,[6],50.1 µM (active)
O=C(OCC#CCSc1nnc(-c2cccc3ccccc23)o1)c1cc(F)c(F)c(F)c1,Potency,[1],46.9 µM (active)
same,Potency,[2],inactive
same,Potency,[3],inactive
same,Potency,[4],inactive
same,outcome,[5],inactive
NC(Cc1cc(I)c(Oc2cc(I)c(O)c(I)c2)c(I)c1)C(=O)O (stereo not drawn),outcome,[8],inactive
same,outcome,[9],inactive
same,Potency,[1],inactive
same,Potency,[2],31.6 µM (active)
same,Potency,[3],22.4 µM (active)
same,Potency,[4],inactive
same,Potency,[10],inactive
O=C(OCC#CCSc1nnc(-c2cccc3ccccc23)o1)c1ccc(F)c(F)c1,Potency,[1],59.1 µM (active)
same,Potency,[2],inactive
same,Potency,[3],inactive
same,Potency,[4],inactive
O=C1OCC2=C1C(c1cccc(Cl)c1)CC(=O)N2c1ccc(C(F)(F)F)cc1 (stereo not drawn),Potency,[1],inactive
same,Potency,[2],inactive
same,Potency,[3],inactive
same,Potency,[4],inactive
CC(C)c1nn2c(=O)cc(COC(=O)c3ccc(NC(=O)COc4ccccc4)cc3)nc2s1,Potency,[1],inactive
same,Potency,[2],inactive
same,Potency,[3],inactive
same,Potency,[4],inactive
O=C(OCC#CCSc1nnc(-c2cccc3ccccc23)o1)c1ccc(F)cc1F,Potency,[1],46.9 µM (active)
same,Potency,[2],inactive
same,Potency,[3],inactive
same,Potency,[4],inactive
